Structures are written as SMILES. This is part of a sample that, as a whole, favours compounds with a hit. Of some 79,000 tested, about 15% had one in any assay. Unmarked numbers belong to inactive results. Activity calls are given as the source filed them. Cut-off read from the data, not from the text of the source: active = growth inhibition above about 70%; inactive = the rest. Where a SMILES comes first, the peptide text is derived from it. The star is where a group is joined. Cbz = O=C(OCc1ccccc1)*

These results are taken from PubChem BioAssay (NCI).

The nature of assay [1]: NCI Yeast Anticancer Drug Screen. Data for the rad50 strain (AID 155).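 Note: 0% = growth of vehicle-only cultures of the same strain.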 The note with it: S. cerevisiae rad50 strain growth inhibition; at 50.0 µM; active compounds read high. A digest of the protocol:
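Vehicle-treated cultures provide the reference for the growth inhibition reported for compound-exposed, repair-deficient yeast.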

Assay [2] can be described thus: NCI Yeast Anticancer Drug Screen. Data for the mec2-1 strain (AID 157). The note with it: S. cerevisiae mec2-1 strain, at 50.0 µM, active compounds read high. The gist of the method: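 mec2-1 yeast strain, carrying an alteration in DNA damage repair or cell cycle control, was exposed to compounds; growth inhibition was measured relative to vehicle-treated controls.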
Assay [3] is described as follows: NCI Yeast Anticancer Drug Screen. Data for the sgs1 mgt1 strain (AID 161).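 Note: 0% = growth of cultures given vehicle only.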 The note with it: S. cerevisiae sgs1 mgt1 strain, at 50.0 µM, active compounds read high. A digest of the protocol:
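Percent growth inhibition was derived by comparing compound-exposed mutant yeast with vehicle-exposed cultures. The strain carries alterations in DNA damage repair.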

Assay [4] in a line: NCI Yeast Anticancer Drug Screen. Data for the cln2 rad14 strain (AID 165).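 Note: 0% = growth equal to vehicle treated cultures.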 To be noted: S. cerevisiae cln2 rad14 strain, at 50.0 µM, active compounds read high. A digest of the protocol:
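Yeast carrying cln2 and rad14 alterations (cell cycle control and DNA damage repair) were exposed to compounds. Growth inhibition was measured against vehicle-treated controls.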

The nature of assay [5]: NCI Yeast Anticancer Drug Screen. Data for the bub3 strain (AID 167). The note with it: S. cerevisiae bub3 mutant strain, at 50.0 µM, active compounds read high. A digest of the protocol: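 Mutant yeast screening strain plus compound; vehicle-treated cultures serve as the 0% inhibition reference.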
A short description of assay [6]: NCI Yeast Anticancer Drug Screen. Data for the mlh1 rad18 strain (AID 175). To be noted: S. cerevisiae mlh1 rad18 strain growth inhibition; at 50.0 µM; active compounds read high. The gist of the method: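 Growth inhibition of the yeast strain was measured after compound exposure and expressed relative to vehicle-treated controls. The strain carries defined defects in DNA damage repair.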

With `O=C(O)C(Sc1ccccc1)c1ccccc1` (stereo not given), the growth inhibition in assay [1] was 0.8%; in assay [2], -8.2%; in assay [3] it was -0.05%; in assay [4], -32.4%; in assay [5] it was -21.9%; in assay [6], -21.6%.

Consider `Nc1nc2nn(-c3ccc(C(=O)NC(CCC(=O)O)C(=O)O)cc3)nc2c(=O)[nH]1` (stereo not given), for which the growth inhibition is 7.05% in assay [1]; 2.75% in assay [2]; 12.9% in assay [3]; 30.5% in assay [4]; 9.05% in assay [5]; -1.4% in assay [6].

Turning to `CCOC(=O)c1ccc(NC(NC(=O)CC)(C(F)(F)F)C(F)(F)F)cc1`, the growth inhibition in assay [1] is -26.6%; in assay [2] it was -20.4%; in assay [3], -69.2%; in assay [4], -19.1%; in assay [5], -8.9%; in assay [6], -54%.

As to `CCN(CC)CCCC(C)NC1CCCc2cc3c(cc21)C(=O)c1ccccc1C3=O` (stereo not given), the growth inhibition is 34% in assay [1]; 13.8% in assay [2]; 38.1% in assay [3]; 14.9% in assay [4]; -4.5% in assay [5]; 33.1% in assay [6].

Take `CC(=O)Nc1cccc(OCCOc2ccccc2[N+](=O)[O-])c1`: the growth inhibition in assay [1] was -0.6%; in assay [2], -11.3%; in assay [3], -8.65%; in assay [4] it was 3.15%; in assay [5] it was 4.7%; in assay [6], 8.2%.

On to `COC(=O)C(N)C(C)(C)S` (stereo not given), for which the growth inhibition in assay [1] is -9.9%; in assay [2] it was -2.75%; in assay [3] it was -3.65%; in assay [4], -10%; in assay [5], 6.85%; in assay [6] it was 2.5%.

Regarding `N#CC12CC3CC(CC(C3)C1)C2`, the growth inhibition in assay [1] is -3.9%; in assay [2], -1.5%; in assay [3], -15%; in assay [4] it was -45%; in assay [5], -9.3%; in assay [6], 4.35%.

On to `CC(C)(C)c1ccc(S(=O)(=O)/C=C/c2ccccc2)cc1`, for which the growth inhibition in assay [1] is -2.4%; in assay [2] it was 35%; in assay [3] it was -9.3%; in assay [4], 26.1%; in assay [5] it was 4.1%; in assay [6], 6.3%.

As to `CC(=O)/C(=C\n1c(=S)[nH]c2ccc([N+](=O)[O-])cc21)C(=O)Nc1ccccc1C`, the growth inhibition in assay [1] is 2.1%; in assay [2] it was -44.8%; in assay [3], -5.05%; in assay [4] it was -2.8%; in assay [5], -20.4%; in assay [6] it was -7.3%.

As to `CC(C)C(NC(=O)C(Cc1ccc(O)cc1)NC(=O)OCc1ccccc1)C(=O)O` (stereo not drawn) (Cbz-Tyr-Val-OH; configuration not given here), the growth inhibition was 10.2% in assay [1]; -3.25% in assay [2]; -3.85% in assay [3]; -29.6% in assay [4]; -3.15% in assay [5]; 1.8% in assay [6].

For `CC1=C(C(=O)NC2CCCCC2)CC(C(=O)NC2CCCCC2)=C(C)N1`, the growth inhibition is -16.6% in assay [1]; -25.6% in assay [2]; -26.2% in assay [3]; -21.1% in assay [4]; -17.3% in assay [5]; -61.9% in assay [6].

Turning to `Nc1nc(N)c(-c2ccccc2)c(CCC(=O)Nc2ccc(Cl)cc2)n1`, the growth inhibition in assay [1] was -34.8%; in assay [2], 3.95%; in assay [3], -3.35%; in assay [4] it was -27.9%; in assay [5] it was -21.5%; in assay [6] it was 7.8%.

For `NNC(=O)COCC(=O)NN`, the growth inhibition in assay [1] is -17.5%; in assay [2], -27.2%; in assay [3], -24.5%; in assay [4], -9.1%; in assay [5], -15.2%; in assay [6], -25.1%.

Turning to `CCN(C/C=C/CN(CC)C(=S)Nc1ccccc1)C(=S)Nc1ccccc1`, the growth inhibition in assay [1] is 29.6%; in assay [2], -7.85%; in assay [3], 5.2%; in assay [4], 18.8%; in assay [5], -1.1%; in assay [6], 9.8%.

With `O=C(O)C1(C(=O)O)CCCCC1.[NH-]CC1(C[NH-])CCCCC1.[Pt+2]`, the growth inhibition in assay [1] is 21.8%; in assay [2] it was 9.95%; in assay [3], 27.8%; in assay [4], 21.1%; in assay [5] it was 5.85%; in assay [6], 14.9%.

For the molecule `O=[N+]([O-])c1ccc(-c2nc3ccc(Cl)cc3[nH]2)cc1`, the growth inhibition in assay [1] is -16.1%; in assay [2], 30.9%; in assay [3] it was 25.2%; in assay [4], 21.9%; in assay [5], 9.55%; in assay [6], 44.5%.

Turning to `Cc1ccc(S(=O)(=O)N2CCCC2C(=O)O[C@H]2CC[C@H]3CC=C[C@H]32)cc1` (stereo not given in full), the growth inhibition is -15.6% in assay [1]; -44.7% in assay [2]; -8.2% in assay [3]; -8.45% in assay [4]; -5.25% in assay [5]; -21.6% in assay [6].

As for `Cc1cc2c(=O)cc(-c3ccc(C(=O)O)cc3)oc2c(C(=O)O)c1C`, the growth inhibition in assay [1] was 7.1%; in assay [2], 4.3%; in assay [3], 22.8%; in assay [4], 29.8%; in assay [5], 5.7%; in assay [6], 10.5%.

With `C/C(=N/O)c1cccc([N+](=O)[O-])c1`, the growth inhibition in assay [1] was -10.7%; in assay [2], 15.5%; in assay [3], -4.95%; in assay [4], -14.3%; in assay [5] it was -3.6%; in assay [6] it was -7.15%.

Turning to `O=C(NCCNCCCNC(=O)c1cc(-c2ccccc2)nc2ccccc12)c1cccc(OCc2ccccc2)c1OCc1ccccc1`, the growth inhibition in assay [1] was 86.3% (active); in assay [2] it was 90.9% (active); in assay [3], 90.3% (active); in assay [4], 87.5% (active); in assay [5], 89.2% (active); in assay [6], 85.8% (active).
